# The campaign covered roughly 64,000 compounds. About 2,200 (3.4%) were called active.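 Rule for the calls: active = calcium fluorescence response, raw or row-and-column corrected B-score, differing from the plate sample mean either way at a set confidence level, mostly lower; inactive = the rest.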 Many of the other results were omitted from the sample, so actives are more common in it than they were.
# Molecular target: Muscarinic acetylcholine receptor M1 (Rattus norvegicus) (UniProt P08482)
# Test: blocks the rat M1 muscarinic receptor response to acetylcholine (AID 628)
# Settings: CHO-M1 cells, Fluo-4 calcium, ACh EC80 antagonist mode; at 10 µM; active compounds read low
# Muscarinic acetylcholine receptor M1 (Rattus norvegicus), sequence (P08482 whole entry, looked up): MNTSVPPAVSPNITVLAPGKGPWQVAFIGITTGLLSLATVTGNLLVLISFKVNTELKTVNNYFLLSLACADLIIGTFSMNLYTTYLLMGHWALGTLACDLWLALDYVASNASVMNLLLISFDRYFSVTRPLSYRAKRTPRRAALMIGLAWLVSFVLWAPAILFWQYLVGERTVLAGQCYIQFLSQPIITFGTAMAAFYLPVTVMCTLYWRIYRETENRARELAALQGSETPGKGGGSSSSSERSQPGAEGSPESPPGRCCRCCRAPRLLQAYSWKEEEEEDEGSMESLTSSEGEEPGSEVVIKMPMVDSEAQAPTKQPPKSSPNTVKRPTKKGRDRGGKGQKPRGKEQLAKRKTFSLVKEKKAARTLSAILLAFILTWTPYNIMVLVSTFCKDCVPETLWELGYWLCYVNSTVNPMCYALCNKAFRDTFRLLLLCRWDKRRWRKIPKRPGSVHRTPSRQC
row,Compound,B-score
1,Cc1ccc(NC(=O)CN(C)S(=O)(=O)c2cnc[nH]2)cc1C,0.0747 (inactive)
2,O=c1c2ccccc2oc2nc3n(c(=O)c12)CCCS3,0.0394 (inactive)
3,COCCn1c(CN(Cc2ccccc2)Cc2ccccc2)nc2c1c(=O)n(C)c(=O)n2C,0.00241 (inactive)
4,CCc1ccc(-c2nnn(Cc3nn[nH]n3)n2)cc1,0.0832 (inactive)
5,CCCCCCOC(=O)NCC(O)c1ccccc1 (configuration not stated),0.126 (inactive)
6,Cc1ccc(-c2csc3nnc(SCC(=O)NCc4ccco4)n23)cc1,-10.4 (active)
7,Cc1ccc(C(c2sc3nc(C)nn3c2O)N2CCN(c3ccccc3)CC2)cc1 (configuration not stated),0.39 (inactive)
8,O=C(c1ccccc1)c1ccc(OC(=O)N2CCCC2)cc1,-0.578 (inactive)
9,CCOc1ccccc1NC(=O)C1CCC(CNc2c(N3CCOCC3)c(=O)c2=O)CC1 (configuration not stated),0.744 (inactive)
10,COc1cc(OC)c(C(=O)NC2CC(C)(C)NC(C)(C)C2)cc1OC,-2.14 (active)
11,O=C(Nc1ccncc1)c1cc2ccccc2o1,1.08 (inactive)
12,Brc1ccc(Nc2c3c(nc4ncnn24)CCC3)cc1,0.669 (inactive)
13,CCOC(=O)N1CCC(NC(=O)c2cnn3ccccc23)CC1,0.733 (inactive)
14,CN(C)[C@@H]1C(=O)C(C(N)=O)=C(O)[C@@]2(O)C(=O)C3=C(O)c4c(O)ccc(Cl)c4[C@@H](O)[C@H]3C[C@@H]12,-15.3 (active)
15,CCOC(=O)C1CCCN(Cc2nc(N)nc(Nc3ccc(C)cc3)n2)C1 (configuration not stated),-0.238 (inactive)
16,COc1ccc(CCNC(=O)CCCCn2c(=O)[nH]c3ccccc3c2=O)cc1OC,-0.359 (inactive)
17,Cc1ccc(Cc2cncc(O)c2)cc1S(=O)(=O)O,-0.895 (inactive)
18,O=S(=O)(O)c1nc2ccccc2n1Cc1ccc(Cl)cc1Cl,0.452 (inactive)
19,Cn1c(C(=O)NCCCN2CCN(c3cccc(Cl)c3)CC2)cc2c(=O)n(C)c3ccccc3c21,-1.91 (inactive)
20,Cc1cccc2cc(CN(Cc3cccs3)C(c3nnnn3C3CCCC3)C(C)C)c(=O)[nH]c12 (configuration not stated),0.279 (inactive)
21,COCCNc1nc(-n2nc(C)cc2C)nc2sc3c(c12)CCCC3,-0.584 (inactive)

row,Compound,B-score
1,CCCCOCCCNC(=O)c1ccccc1OCC,0.466 (inactive)
2,COCCCNC(=O)Cn1cc(C(=O)C2CC2)c2ccccc21,1.18 (inactive)
3,Cc1ccc(C)c(NC(=O)CSc2nnc(Cc3cccn3C)n2-c2ccc(F)cc2)c1,0.873 (inactive)
4,Cc1ccc(C(=O)NC2CCN(C(=O)N3CCOCC3)CC2)cc1,-0.472 (inactive)
5,O=C(CCCN1C(=O)C2C3C=CC(C3)C2C1=O)N1CCN(c2ccccc2)CC1 (configuration not stated),-0.518 (inactive)
6,c1ccc(-n2ncc(-c3nn[nH]n3)n2)cc1,2.54 (inactive)
7,CCCOc1ccc2c3c(c(=O)oc2c1OCCC)CCC3,-0.182 (inactive)
8,Cc1ccc(-n2nc3cc(Cl)c(NC(=O)c4ccco4)cc3n2)cc1,0.0365 (inactive)
9,O=C(CC(NCCN1CCOCC1)C(=O)O)Nc1cccc(Cl)c1 (configuration not stated),-0.31 (inactive)
10,CCOc1cc(C)c(Cl)cc1S(=O)(=O)n1nnc2ccccc21,0.583 (inactive)
11,CC(C)(CSc1nncn1/N=C/c1ccco1)NS(=O)(=O)c1ccc(Cl)cc1,-0.0125 (inactive)
12,C=CCOC(=O)C1=C(C)OC(N)=C(C#N)C1c1ccc(F)cc1 (configuration not stated),0.263 (inactive)
13,N#CCCN1CCN(S(=O)(=O)c2ccc(S(=O)(=O)N3CCCC3)cc2)CC1,-0.0175 (inactive)
14,COc1ccc(CSc2nc(N3CCOCC3)c3c(c2C#N)CC(C)(C)OC3)cc1,0.045 (inactive)
15,CCCCN(C)C(=O)c1ccc2c(c1)N(CC)C(=O)c1ccccc1S2(=O)=O,-2.44 (active)
16,CC(C)OCCCNc1ncnc2c1[nH]c1ccc(F)cc12,-5.34 (active)
17,O=C(Nc1cccnc1)c1ccc2c(c1)OCO2,-0.335 (inactive)
18,CC1Oc2ccccc2N(Cc2cccnc2)C1=O (configuration not stated),1.07 (inactive)
19,CC(Nc1nc(N2CCCC2)nc2ccccc12)c1ccccc1 (configuration not stated),-1.8 (inactive)
20,O=C(c1ccco1)N1CCN(c2cccc(Cl)c2)CC1,-0.702 (inactive)
21,Fc1ccc2[nH]c3c(N4CCSCC4)ncnc3c2c1,-2.69 (active)

row,Compound,B-score
1,CCOC(=O)N1CCC(NC(=O)CCc2cn(C)c3ccccc23)CC1,0.483 (inactive)
2,CCC(c1nnnn1C1CCCC1)N(Cc1cccs1)Cc1cc2cccc(C)c2[nH]c1=O (configuration not stated),1.98 (active)
3,CCC(C)(NC(=O)c1ccccn1)C(=O)NC1CCCCC1 (configuration not stated),-3.41 (active)
4,CCC(=O)Nc1sc(C(=O)N2CCCCC2)c(C)c1C#N,-0.552 (inactive)
5,CCC1=C(C(=O)OC)C(c2cc(OC)ccc2OC)C(C#N)=C(N)O1 (configuration not stated),0.513 (inactive)
6,CCOC(=O)N1CCN(S(=O)(=O)c2cc(Br)cc3c2N(C(=O)C2CC2)CC3)CC1,-2.88 (active)
7,COc1cc(-n2c(C)nc3cc(C(=O)NCc4ccco4)ccc32)cc(OC)c1OC,-0.0298 (inactive)
8,CC(C)NS(=O)(=O)c1ccc(NC(=O)c2cccnc2)cc1,1.03 (inactive)
9,CN(C)Cc1c(C#N)c2ccccc2n1C,0.566 (inactive)
10,N#Cc1c2c(c(N3CCN(CCO)CC3)n3c1nc1ccccc13)CCCC2,-0.206 (inactive)
11,CCn1c(SCC(=O)Nc2cc(C)c(Cl)cc2OC)nnc1-c1ccco1,0.0151 (inactive)
12,COc1ccc(-c2nnn(Cc3nc(N)nc(N4CCCCC4)n3)n2)cc1,-1.19 (active)
13,O=C(COc1ccc(Cl)cc1)Nc1ccccc1CO,0.609 (inactive)
14,O=C(NCCc1ccc2c(c1)OCCO2)c1cc2ccccc2o1,-3.3 (active)
15,CCCC(=O)Nc1ccccc1N1CCN(C(=O)c2ccccc2)CC1,0.0711 (inactive)
16,Fc1ccccc1C(c1nnnn1Cc1ccc2c(c1)OCO2)N1CCN(Cc2ccccc2)CC1 (configuration not stated),0.889 (active)
17,Cn1c(=NC(=O)C2CC2)sc2cc(F)cc(F)c21,-2.24 (inactive)
18,CCOC(=O)Nc1ccc2c(c1)N(C(=O)CN1CCN3CCCC3C1)c1ccccc1CC2 (configuration not stated),-4.22 (active)
19,Cc1c(C(=O)OCC(=O)N(CCC#N)c2ccccc2)oc2c1ccc1ccccc12,0.252 (inactive)
20,COc1ccc(C(=O)N(CCN2CCOCC2)CC(=O)NC2CCCC2)cc1OC,-1.81 (inactive)

# Reference: PubChem BioAssay AID628 (Vanderbilt High Throughput Screening Facility, 2007)
